Test results: the supplement of paper PMC6555819

Columns and labels:
Assay in all cases: PBM binding z-score (relative to random genomic background probes); higher = stronger binding; sequences stand for … in GC…GCGATTGACAGCGTAGAATGAAGG
[1] = system: RARb homodimer (NR concentration 270 nM)
Method in brief: (§1)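 The probes on custom Agilent 4×180K protein-binding microarrays were double-stranded, with 34-nt variable regions bearing direct-repeat seeds, single-nucleotide variants, half-site ablations and random human genomic background sequences. Incubation lasted 1 h with ligand-free nuclear receptor dimers in PBS pH 7.4, 2% milk, 0.02% Triton X-100, 1 mM DTT, 0.2 mg/mL BSA and 0.4 mg/ml salmon testes DNA. Antibodies against each partner (one per run) detected bound dimers, and fluorescence scans were regression-normalized. Binding z-scores take the random background probes as reference.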

[2] = system: RARg:RXRa (NR concentration 270 nM, RXRa partner concentration 90 nM)
Method in brief: as §1

[3] = system: RARg homodimer (NR concentration 270 nM)
Method in brief: as §1

[4] = system: RXRa DBDmut IVT, anti-RXR (DBD mutation: RXRa K156A/R161A, NR concentration 90 nM)
Method in brief: as §1

[5] = system: RXRa homodimer (NR concentration 180 nM)
Method in brief: as §1

[6] = system: THRa:RXRa (NR concentration 90 nM, RXRa partner concentration 90 nM)
Method in brief: as §1

[7] = system: THRa homodimer (NR concentration 90 nM)
Method in brief: as §1

[8] = system: VDR homodimer (NR concentration 270 nM)
Method in brief: as §1

| Sequence | PBM binding z-score [1] | PBM binding z-score [2] | PBM binding z-score [3] | PBM binding z-score [4] | PBM binding z-score [5] | PBM binding z-score [6] | PBM binding z-score [7] | PBM binding z-score [8] |
| --- | --- | --- | --- | --- | --- | --- | --- | --- |
| CCTACTGGGCCATGAGGTCATTGATATCAACGTT | 3.32 | 3.54 | 2.78 | 1.42 | 3.58 | 3.97 | 4.36 | 4.75 |
| TCGAGTAGGTTAGCAATGGGGCATTCAGCTTTCT | 0.353 | 0.194 | -0.0673 | 0.158 | 0.129 | -0.27 | -0.716 | -0.45 |
| TCTCGCAGGACACGAAAGGTCAGAGCTCGACATC | 4.29 | 4.42 | 4.47 | 1.05 | 4.07 | 3.42 | 0.878 | 0.759 |
| TCATATAGGTAAAAGTTGAAAGTCGGTGTGGTAA | 0.645 | 0.703 | 0.395 | 1.69 | 1.83 | 0.586 | -0.0355 | 0.425 |
| TAGCCTAGGTCATGCGGGCCAGTGTAGTGTCGGC | 3.06 | 3.69 | 4.29 | 0.446 | 2.6 | 2.99 | 0.878 | 0.567 |
| GCATATAGGTAATACAAGGTGAAAGACCGATTGT | 0.665 | 0.88 | 0.835 | 0.075 | 0.929 | 4.12 | 0.583 | -0.0342 |
| TCTAGCAGGCCAGAGGGTCACGCAAGAGGTACGG | 3.37 | 3.78 | 3.41 | -0.273 | 4.06 | 2.33 | -0.0703 | 0.674 |
| TCATATAGGTAATACAGGTCAAAGTCGGCATCTA | 3.29 | 2.91 | 2.37 | 2.04 | 3.63 | 2.71 | 1.24 | 2.13 |
| ATCTCTAGGTAAAGTTCAGTGGAAGATCGATAGA | 2.55 | 2.03 | 2.47 | 1.74 | 1.11 | 1.3 | 0.319 | 2.23 |
| CCGAGTAGGTTTTGGGGCATTCAGGCAACGGTGA | 0.615 | -0.245 | -0.424 | 0.218 | -0.246 | 0.595 | 0.467 | 0.218 |
| GCTTACGGGTCAAGGGTTATAGCATGAATAGAAT | 3.07 | 5.54 | 4.39 | 1.86 | 7.3 | 3.14 | 0.219 | 0.975 |
| ACTTACGGGTCAACGAGGTTATAGCACGCGTATA | 3.53 | 5.57 | 5.3 | 2.71 | 6.39 | 4.01 | 1.25 | 3.96 |
| TAGCCTAGGTCATGCGGGCTAGTATAGTGTCGGC | 2.99 | 3.77 | 3.75 | 0.197 | 2.92 | 3.15 | 0.88 | 0.2 |
| GATGCTAGGTCAACTGATGGTCAGCTAAAGCTCG | 3.45 | 5.12 | 5.33 | 1.06 | 2.84 | 2.98 | 0.992 | -0.0193 |
| ACAGACAGGTGATGAAGGTAAGTCAGGCTATCAT | 0.406 | 0.153 | 0.428 | -0.263 | 0.248 | 0.617 | -0.25 | -0.186 |
| CCTATTGGGCCAAGGTCATTGATCAGTCAAAGCA | 3.15 | 3.81 | 3.22 | 1.62 | 3.07 | 3.6 | 2.3 | 3.13 |
| CCGACCGGGGCATAAGGTTACCATAAGCCAGCCC | 2 | 2.18 | 1.62 | -0.289 | 1.68 | 2.57 | 1.66 | 0.0101 |
| CCGACTGGGGCAAGGTTACCATTACGCACAGCCA | 1.42 | 0.911 | 1.17 | -0.427 | 1.03 | 1.09 | 0.435 | 0.338 |
| AATACAGGGTCATCGTAGGCCAGAATACGCACAG | 3.68 | 5.69 | 5.13 | 3.5 | 6.42 | 4.4 | 1.5 | 3.25 |
| CGACCTAGGTCATTGACAGGACAGTGAATAGTAA | 3.01 | 5.2 | 4.67 | 2.83 | 3.09 | 3.2 | 0.892 | 1.47 |
| AGAATGAGGTGAAGATCAGGGAAACAGAATACAT | 0.949 | 1.15 | 1.09 | -0.551 | 1.05 | 2.77 | 1.32 | 0.103 |
| CCTGCTAGGTAAATGGTCAGCTAAAGCAGCTCGC | -0.0242 | -0.351 | -0.323 | -0.0563 | -0.478 | -0.113 | -0.416 | -0.618 |
| TCTTTTAGTTGAAGGGCAACCGACGAGTCCGTTT | 1.24 | 0.599 | 0.744 | 1.5 | 0.842 | 0.355 | -0.174 | 1.29 |
| ATCTCTAGGTAAAGATAGGTCAGTGAATGCAAAT | 2.4 | 1.84 | 1.85 | 0.189 | 1.2 | 2.02 | 0.451 | 0.412 |
| AGAACGAGGGCAATGATTTGATAGCACGGGTGGC | 0.954 | 0.982 | 1.4 | 1.64 | 0.834 | 0.95 | 0.00137 | 0.721 |
| TCTGCTAGGGCAACGATGGTCAGCTAATCTGCTA | 0.762 | 0.579 | 0.934 | -0.149 | -0.0028 | 0.381 | -0.978 | -0.735 |
| CCGACTGGGGCAGACAGGTTACCATACCATCCGG | 0.849 | 0.341 | 0.456 | -0.96 | 0.238 | -0.0397 | 0.0396 | -0.23 |
| GTACCAAGGTGAATAGGTCGCTGATGAGTAGGCG | 1.69 | 2.65 | 1.53 | -0.316 | 1.66 | 1.59 | 0.0254 | -0.0986 |
